Measurements reported in PubChem BioAssay AID485341 (National Center for Advancing Translational Sciences (NCATS), 2010).
About 1,700 (0.52%) of roughly 330,000 compounds were called active. Where a call stands in place of a potency, no number is given. Calls follow the shape of the dose curve; as a rule, active = well fitted inhibition curve with a large enough effect; inconclusive = small, poorly fitted or top-dose-only effect; inactive = no such curve, though single readings can be large or run the other way. Only a selection was taken, and actives are over-represented in it overall.
Also: nearly all actives have a fitted effect of over 20% in size.
Potency is read from the fitted curve at half-maximal effect.

What follows are molecules tested against Beta-lactamase (Escherichia coli (strain K12)) (UniProt P00811) (assay: qHTS Inhibitors of AmpC Beta-Lactamase (assay without detergent)). Details: AmpC nitrocefin hydrolysis, absorbance 480 nm, 0.0001% Triton; series mostly up to 57.1 µM.
Beta-lactamase (Escherichia coli (strain K12)), sequence (P00811 whole entry, looked up): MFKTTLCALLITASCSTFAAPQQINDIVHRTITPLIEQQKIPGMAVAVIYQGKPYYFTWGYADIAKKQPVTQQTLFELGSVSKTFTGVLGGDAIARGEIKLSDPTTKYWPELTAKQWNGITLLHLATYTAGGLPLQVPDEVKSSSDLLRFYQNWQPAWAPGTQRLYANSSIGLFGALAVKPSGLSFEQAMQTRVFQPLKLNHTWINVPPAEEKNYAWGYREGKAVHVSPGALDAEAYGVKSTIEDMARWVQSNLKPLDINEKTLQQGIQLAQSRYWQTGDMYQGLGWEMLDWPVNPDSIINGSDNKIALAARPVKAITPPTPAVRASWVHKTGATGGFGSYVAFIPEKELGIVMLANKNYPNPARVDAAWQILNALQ
Outline: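 AmpC (5.3 nM in the dispensed reagent) in 20 mM phosphate pH 7.0 with 0.01% (detergent screen) or 0.0001% Triton X-100 was preincubated with compounds for 15 min at room temperature. Nitrocefin was then added from an 800 uM solution, and hydrolysis was followed at 480 nm.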
For O=C(CNC1CCCCC1)NCC1(c2ccccc2)CCCC1, the Potency was “inactive”. In the case of Cn1c(=NC(=O)c2ccc3c(c2)OCCO3)sc2cc(S(C)(=O)=O)ccc21, the Potency is reported as “inactive”. With CC1CN(c2nc(-c3ccccc3)nnc2-c2ccccc2)CC(C)O1 (stereo not given) the Potency was “inactive”. With COc1ccc(NS(=O)(=O)c2cc(NC(=O)CC(=O)c3ccc([N+](=O)[O-])cc3)ccc2C)cc1 the Potency was 15.8 µM (active). For O=C(CN(c1cccc(Cl)c1)S(=O)(=O)c1ccccc1)NN=C1CCCC1, the Potency was “inactive”. For COc1ccccc1C(=O)Nc1ccc(C)c(S(=O)(=O)N2CCCCC2)c1, the Potency was “inactive”. For Cc1ccc(C(=O)NNC(=O)c2ccc3c(c2)OCCO3)cc1, the Potency was “inactive”. For C=C(C)Cn1c(N2CCN(CC)CC2)nc2c1c(=O)[nH]c(=O)n2C, the Potency was “inactive”. For CCOC(=O)C1CCCN(C(=O)CSc2nnc3nc(C)cc(C)n23)C1 (stereo not given), the Potency was “inactive”. For CCOC(=O)Cn1c2c(c(-c3ccccc3OC)cc1=O)CCCC2, the Potency was “inactive”. In the case of O=C(CSc1nnc2scc(-c3ccc(F)cc3)n12)NCc1ccco1, the Potency is reported as “inactive”. For CCOc1c2ccc(C(=O)NCc3ccc4c(c3)OCO4)cc2nn1C, the Potency was 0.316 µM (active). For Cc1cc2ncn(CCCCOc3ccccc3)c2cc1C, the Potency was “inactive”. In the case of Cc1nc(SCC(=O)N2CCc3ccccc3C2)c2c(C)c(C)sc2n1, the Potency is reported as 0.158 µM (active). Cc1oc2nc(SCC(=O)Nc3ccc(S(N)(=O)=O)cc3)nc(NC(=O)c3ccccc3)c2c1C was tested, and the Potency was “inactive”. CCCCn1c(SCC(=O)N2CCCC2=O)nc2cc(S(N)(=O)=O)ccc21 was tested, and the Potency was “inactive”. In the case of NS(=O)(=O)c1ccc(CNC(=O)c2cccc(S(=O)(=O)N3CCc4ccccc43)c2)cc1, the Potency is reported as 14.1 µM (active). With Cc1ccc(C(=O)NNc2ncnc3ccccc23)cc1 the Potency was “inactive”. COc1ccc(NC(=O)c2ccc(C#CC(C)(C)O)cc2)cc1 was tested, and the Potency was “inactive”. With O=C(COC(=O)c1ccccc1SCC(=O)NC1CCCCC1)NC1CCCCC1 the Potency was “inactive”. With CC[C@]12c3[nH]c4ccc(Cl)cc4c3CCN1C(=O)[C@@H](CC(=O)NCCN1CCOCC1)C[C@@H]2C(=O)N1CCN(C(=O)C2CC2)CC1 the Potency was “inactive”. For O=C1Cc2cc(S(=O)(=O)Nc3cccc(F)c3)ccc2N1, the Potency was “inactive”. With Clc1ccc(C2CC(c3cccs3)n3ncnc3N2)cc1Cl (stereo not given) the Potency was 0.708 µM (active). In the case of O=C(O)CCCN1C(=O)c2ccccc2Sc2ncccc21, the Potency is reported as “inactive”. With COCCN(CCOC)S(=O)(=O)c1ccc(/C(O)=C(\C#N)c2nc3ccccc3[nH]2)cc1 the Potency was “inactive”. Nc1c(N(CCCO)C(=O)C2CCCC2)c(=O)[nH]c(=O)n1Cc1ccccc1 was tested, and the Potency was “inactive”. For Cc1cc(=O)[nH]c(SCc2cc(Cl)ccc2OC(F)F)n1, the Potency was “inactive”. With Cc1cc(C(=O)COC(=O)C2CC2)c(C)n1-c1ccc(F)cc1 the activity change, negative = inhibition was -17.5% [at 11.4 µM] (inactive). In the case of CC1(c2ccccc2Cl)NC(=O)N(CC(=O)NC(=O)NCc2ccco2)C1=O (stereo not given), the Potency is reported as “inactive”. O=C(CSC(=S)N1CCOCC1)c1ccccc1 was tested, and the Potency was “inactive”.
